Out of some 1,500 compounds screened, about 460 (31%) were called active. Roughly 1% stayed inconclusive and do not appear here.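 Rule for the calls: active = curve reaches 40% activation over neutral controls at an AC40 no higher than the top valid tested concentration; inconclusive = no clear call, values can overlap the other calls; inactive = signal moving opposite to the expected increase, and the rest.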 A selection follows. Measured potencies and affinities stand elsewhere.
Test: activators of glucose-dependent insulin secretion, dose response, cell-based, INS-1E, Gaussia luciferase, luminescence, cherry-pick, set 2 (AID 977607);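 note: 0% = median of the plate neutral control wells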
Settings: INS-1E GLuc insulin secretion reporter, 2-3 h, active compounds read high; at 35 µM, 100% = signal doubled over neutral wells unless noted

Max activation, inactive:
NC(=O)c1cc2cc(Cl)ccc2o/c1=N/NC(=O)c1cccs1 -12.9% [at 0.135 µM, 100% = signal doubled over neutral wells], N#CCCN(Cc1ccccc1)C(=O)c1cccs1 -20.9% [at 11 µM, 100% = signal doubled over neutral wells], CCOC(=O)c1cc(CC)sc1NC(=O)COC(=O)c1cnccn1 -18.2% [at 0.005 µM, 100% = signal doubled over neutral wells], COc1cccc(CNC(=O)c2cccnc2Sc2ccccc2)c1 -18.8% [at 0.0016 µM, 100% = signal doubled over neutral wells], CCOc1ncccc1C(=O)NCc1cccc(OC)c1 -19.1% [at 0.0016 µM, 100% = signal doubled over neutral wells], CCOc1ccc(CCNC(=O)COC(=O)c2nccnc2N)cc1OCC 16.3% [at 0.42 µM, 100% = signal doubled over neutral wells], C/C(Cl)=C\Cn1c(N2CCCC2)nc2c1c(=O)[nH]c(=O)n2C -16.5% [at 0.0016 µM, 100% = signal doubled over neutral wells], COc1ccc(NC(=O)Cc2c(SC)c3ccccc3n2Cc2ccccc2)cc1 28.7% [at 1.2 µM, 100% = signal doubled over neutral wells], CCCCC(=O)N(C)c1c(CC)nc2c(OCc3ccc(C(F)(F)F)cc3)cccn12 -15.2%, CCc1nc2c(OCc3ccccc3C(=O)OC)cccn2c1N(C)C(=O)c1ccncc1 -29.4%, C[C@H]1CN([C@@H](C)CO)C(=O)c2ccccc2-c2ccccc2CO[C@@H]1CN(C)Cc1ccc(Cl)c(Cl)c1 -38.4% [at 3.8 µM, 100% = signal doubled over neutral wells], C[C@@H]1CN([C@@H](C)CO)C(=O)c2cccc(NC(=O)Nc3ccc(C(F)(F)F)cc3)c2O[C@H]1CN(C)Cc1ccc(Cl)c(Cl)c1 -26.5% [at 11 µM, 100% = signal doubled over neutral wells], C[C@H](CO)N1C[C@H](C)[C@@H](CN(C)C(=O)CC2CC2)Oc2cc(C#CC(C)(C)O)ccc2S1(=O)=O 36.4% [at 0.046 µM, 100% = signal doubled over neutral wells], C[C@@H]1CN([C@H](C)CO)C(=O)c2cc(C#CCN(C)C)cnc2O[C@H]1CN(C)S(=O)(=O)c1cn(C)cn1 31.4% [at 0.015 µM, 100% = signal doubled over neutral wells], C[C@@H]1CN([C@H](C)CO)S(=O)(=O)c2ccc(-c3ccc(C#N)cc3)cc2O[C@H]1CN(C)C 15.6% [at 0.046 µM, 100% = signal doubled over neutral wells], C[C@H]1CN([C@@H](C)CO)C(=O)c2ccccc2-c2ccccc2CO[C@@H]1CN(C)Cc1cccc(C(F)(F)F)c1 -39% [at 11 µM, 100% = signal doubled over neutral wells], COCC(=O)N(C)C[C@H]1Oc2cc(Br)ccc2S(=O)(=O)N([C@H](C)CO)C[C@H]1C -5.77% [at 0.046 µM, 100% = signal doubled over neutral wells], C[C@@H]1CN([C@H](C)CO)C(=O)c2cc(C#CCc3ccccc3)cnc2O[C@H]1CN(C)C(=O)C1CCC1 25.2% [at 0.015 µM, 100% = signal doubled over neutral wells], COc1ccc(-c2nc3cccc(C)n3c2NCc2ccco2)cc1OC -14.6% [at 1.2 µM, 100% = signal doubled over neutral wells], CN(C)c1ccc(CC(=O)N2CCCCC2c2cc(C(=O)Nc3ccccc3Cl)no2)cc1 (configuration not stated) -48.9%, CCCc1c(C)c2ccc(OCC(C)=O)cc2oc1=O -16.6% [at 0.005 µM, 100% = signal doubled over neutral wells], CCOC(=O)N1CCN(S(=O)(=O)c2ccc3c4c(cccc24)C(=O)N3)CC1 37.4% [at 0.42 µM, 100% = signal doubled over neutral wells], C[C@H]1CN([C@@H](C)CO)C(=O)c2cc(C#CCc3ccccc3)cnc2O[C@@H]1CN(C)C(=O)C1CC1 -42.9%, C[C@@H]1CN([C@H](C)CO)C(=O)Cc2cc(NC(=O)CCCN(C)C)ccc2O[C@H]1CN(C)Cc1ccc(-c2ccccc2)cc1 19.8%, C[C@@H]1CN([C@@H](C)CO)C(=O)CCCn2nncc2CO[C@H]1CN(C)Cc1ccccc1 -19.1% [at 0.015 µM, 100% = signal doubled over neutral wells], C[C@H](CO)N1C[C@H](C)[C@@H](CN(C)C(=O)Cc2ccccn2)Oc2cc(C#C[C@@H](C)O)ccc2S1(=O)=O -20.3% [at 0.135 µM, 100% = signal doubled over neutral wells], O=C(Cn1cnc2c(OCc3ccccc3)ncnc21)NCc1ccccn1 17.4% [at 0.135 µM, 100% = signal doubled over neutral wells], Cc1c(C)n(CCCN(C)C)c2ncnc(Nc3ccccc3)c12 -20.1% [at 11 µM, 100% = signal doubled over neutral wells], Cc1ccc(F)cc1NC(=O)c1sc2ncn(CC(=O)N3CCN(c4ccccn4)CC3)c(=O)c2c1C -38%, COc1ccc(/C=N/n2c(-c3n[nH]c4c3CCC4)n[nH]c2=S)cc1OC -27.2% [at 0.0016 µM, 100% = signal doubled over neutral wells], Cc1ccc(/C=N/n2c(-c3cccnc3)n[nH]c2=S)s1 -11.8% [at 1.2 µM, 100% = signal doubled over neutral wells], S=c1[nH]nc(-c2ccccc2)n1/N=C/c1c[nH]c2ccccc12 30.5% [at 0.005 µM, 100% = signal doubled over neutral wells]

— PubChem BioAssay AID977607 (Broad Institute, 2014)
